The list is not random: actives were taken first. Their share in the collection is about 1.7%.
GLP-1R agonist: agonists of human GLP-1 receptor; Potency, µM (doses to about 45.6 µM), without a hit: at the top dose activation, hits mostly activators; P43220; HEK293 GLP-1R CRE-luciferase, luminescence, 4-6 h; cells express a hypersensitive GLP-1R form; 0.007% of 380,000 active; note: % of control where 0% means no effect
Target sequence (P43220 whole entry, looked up): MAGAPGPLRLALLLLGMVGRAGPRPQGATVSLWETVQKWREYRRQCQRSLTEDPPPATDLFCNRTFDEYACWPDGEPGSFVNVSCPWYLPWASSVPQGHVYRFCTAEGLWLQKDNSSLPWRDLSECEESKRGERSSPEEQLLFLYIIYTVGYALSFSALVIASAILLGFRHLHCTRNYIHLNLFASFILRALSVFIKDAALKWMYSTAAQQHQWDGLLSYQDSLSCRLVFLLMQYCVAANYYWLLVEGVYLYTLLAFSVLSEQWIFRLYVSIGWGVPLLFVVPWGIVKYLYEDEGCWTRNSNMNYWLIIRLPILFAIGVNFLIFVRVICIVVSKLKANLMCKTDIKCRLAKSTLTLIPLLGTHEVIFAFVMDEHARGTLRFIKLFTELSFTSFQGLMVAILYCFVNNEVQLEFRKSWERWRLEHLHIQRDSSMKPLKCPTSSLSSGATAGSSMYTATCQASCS
GLP-1R inv ag: acts as inverse agonist at human GLP-1 receptor. P43220. HEK293 GLP-1R CRE-luciferase, luminescence, 24 h; GLP-1R form is constitutively active. Potency, µM (titrated, usually from 38.3 µM), inactives show at the top dose activity change, negative = inhibition, hits mostly inhibitors. 1.6% of 410,000 active; note: % is set by controls: 0 for no effect and ±100 for the full control effect; nearly all actives have a fitted effect of over 55% in size
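Constitutively active GLP-1R drives a cAMP-responsive luciferase in stably transfected HEK293 cells; test compounds are added after overnight (12 h) attachment and left 24 hr, and signal loss in luminescence marks inhibition.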
HEK293 tox: cytotoxicity in counter-screen for GLP-1R inverse agonists; Potency, µM (highest dose often 38.3 µM), for inactives: top-dose activity change, negative = inhibition, most hits filed as inhibitors; 0.13% of 410,000 active; AID 624418; HEK293 cAMP-luciferase reporter cells, luminescence, 24 h;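 note: loss of luciferase light is scored as toxicity; % is set by controls: 0 for no effect and ±100 for the full control effect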
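To flag toxic compounds, the library was rerun on cells for 24 hr at 37 deg C and 5% CO2. Viability-linked luminescence was captured 12 min after adding luciferase detection reagent.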
* marks the source's active call; other numbers are inactive results; ? = inconclusive; . = no result given; [ ] = dose if it differs, or a comment. Calls come from the whole dose curve; as a rule, active = well fitted curve in the direction sought with a large enough effect; inconclusive = small, poorly fitted or top-dose-only effect, or another doubt; inactive = no such curve, though single readings can be large; an effect the other way counts as inactive or inconclusive. Potency is the fitted concentration of half-maximal effect.

SMILES | GLP-1R agonist | GLP-1R inv ag | HEK293 tox
Cc1cc(NS(=O)(=O)c2ccc3nc(-c4ccccc4)[nH]c3c2)ccc1Br | -7% | ? | -11%
O=C(C1CC(=O)N(c2ccccc2)C1)N1CCCCCC1 (stereo not drawn) | -2% | 5% | 0%
O=S(=O)(c1ccc2ccccc2c1)N1CCN(c2ccc(O)cc2)CC1 | 7% | -26% | -3%
COc1ccc(Nc2nc(NCC3CCCO3)c3ccccc3n2)c(OC)c1 (stereo not drawn) | -3% | ? | -2%
Cc1c(Nc2scc(-c3ccccc3)[n+]2-c2ccccc2)c(=O)n(-c2ccccc2)n1C | 1% | ? | 8%
C=CCNc1nc(NCc2ccc(NC(C)=O)cc2)c2sc(-c3ccccc3)cc2n1 | -9% | ? | ?
CCOC(=O)C1(CCCc2ccccc2)CCN(C(=O)Cc2nonc2C)CC1 | -7% | 11µM* | -9%
CCC(C)c1ccc(O)c(NC(=O)c2cccnc2)c1 (stereo not drawn) | -3% | 5% | -12%
CC(/C=N/NC(=O)c1cccc(F)c1)=C\c1ccccc1 | -6% | 10µM* | 0%
CC(C)(C)CC(C)(C)NCC(O)COc1c(F)cc(Br)cc1F (stereo not drawn) | -20% | 10µM* | -5%
CC(C)(C(=O)N1CCC1(C)C(=O)Nc1ccccc1Br)c1ccccc1 (stereo not drawn) | -4% | ? | 5%
O=C(CC1C[C@H](C(=O)N2CCCCC2)[C@@]2(CCc3ccccc3)c3[nH]c4ccccc4c3CCN2C1=O)NCc1ccco1 (stereo partly drawn) | -4% | 3% | 0%
Cc1cc2cc(CCNC(=O)C(=O)c3c[nH]c4ccccc34)c(=O)[nH]c2cc1C | 14% | 10µM* | -25%
Cc1ccc2c(=O)cc(C(=O)Nc3sc4c(c3C(=O)NCc3ccccc3)CCCC4)oc2c1C | . | 15% | 1%
O=C(Nc1ncccc1O)c1cc2ccccc2o1 | -26% | 11µM* | ?
Cc1ccc(NC(=S)NCCSc2ccc(Cl)cc2)cc1 | 9% | ? | ?
Cc1ccccc1NC(=O)CSc1cn(CC(=O)N2CCCC2)c2ccccc12 | . | -4% | 0%
O=C(c1cccc(Cl)c1)N1CCC(=O)N(C(COCc2cccc(Cl)c2)Cc2ccccc2)CC1 (stereo not drawn) | 10% | 4% | -5%
Cc1cc(S(=O)(=O)Nc2ccc(-c3ccc(N4CCCCCC4)nn3)cc2)c(C)cc1Cl | . | 7.9µM* | -23%
Cc1ccc2[nH]c(CSc3nnc(NC(=O)c4ccccc4C)s3)cc(=O)c2c1 | . | 1% | 2%
C[N+](C)(C)CC/C=C1/c2ccccc2CSc2ccccc21 | -5% | -5% | -9%
Cc1cc(C)c(S(=O)(=O)Nc2ccc(-c3ccc(N4CCC(C)CC4)nn3)cc2)cc1C | . | ? | -17%
COc1ccc(C(=O)CN2CCN(CCN3C(=O)c4cccc5cccc(c45)C3=O)CC2)cc1 | -1% | ? | -16%
CCc1cccc(-n2c(=O)c3cccnc3n2CC(=O)NCc2ccccc2)c1 | . | ? | -8%
CC1(C)S[C@H]2C(NC(=O)[C@@H](N)c3ccc(O)cc3)C(=O)N2[C@@H]1C(=O)O (stereo partly drawn) | 0% | . | .
SMILES | GLP-1R agonist | GLP-1R inv ag | HEK293 tox
CC(=O)O[C@@H]1[C@@H](O)[C@@H](O)[C@H](Oc2c(-c3ccc(O)cc3)oc3c(CC=C(C)C)c(O)cc(O)c3c2=O)O[C@H]1C | -4% | -23% | -10%
COc1ccc(-c2cc(C3CCN(Cc4cccc(C(F)(F)F)c4)CC3)[nH]n2)cc1 | 5% | 5µM* | ?
COC(=O)COc1ccc(S(=O)(=O)NCc2ccc3c(c2)OCO3)cc1C | 9% | 7% | 9%
O=C(NCC1CCN(Cc2cccc(Cl)c2)CC1)Nc1ccccc1Cl | 10% | 10µM* | -8%
Cn1cnnc1Sc1ccc(C(=O)OCC(=O)NC2CC2)cc1[N+](=O)[O-] | 8% | 3% | 6%
COc1ccc(NC(=O)NC23CC4CC(CC(C4)C2)C3)cc1OC | 0% | ? | -11%
CC(C)c1cc(-c2cc(C(=O)NCc3ccccc3)on2)nc(NC2CCCC2)n1 | -2% | -13% | -10%

Compound activity from PubChem.
